# Assay results from PubChem BioAssay AID1345085 (National Center for Advancing Translational Sciences (NCATS), 2018).
# Inconclusive results are not listed. Values without a mark were called inactive. The source made the active and inactive calls. Calls follow the shape of the dose curve; as a rule, active = well fitted cell-killing curve with a large enough effect; inconclusive = small, poorly fitted or top-dose-only effect, or effect the other way; inactive = no such curve, though single readings can be large or run the other way.
# Test system: SW626
# Experiment: Confirmatory qHTS for gynecologic anti-cancer compounds from libraries of approved drugs and bioactive compounds; also: nearly all actives have a fitted effect of over 55% in size
# Details: gynecologic cancer cell panel viability, ATPlite luminescence, 48 h; series mostly up to 57.6 µM; activity change, negative = viability loss: at the top concentration
# How it was run: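 ATP-based luminescent viability (ATPlite) after 48 h drug treatment at 37 °C, 5% CO2, across 57.5 uM–0.977 nM in 1:3 steps. Cells seeded at 1,000 per well 16 h beforehand; IC50 values computed, HEK 293T as selectivity control.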
# % is scaled to controls: 0 for no effect and ±100 for the full control effect; potency is read from the fitted curve at half-maximal effect.
Compound,"activity change, negative = viability loss",Potency
Cc1ccc(C(N)=O)cc1Nc1nccc(-c2cn(C(C)C)c3cnccc23)n1,8.56%,
COc1ccc(CCC(=O)c2c(O)cc(O[C@@H]3O[C@H](CO)[C@@H](O)[C@H](O)[C@H]3O[C@@H]3O[C@@H](C)[C@H](O)[C@@H](O)[C@H]3O)cc2O)cc1O,3.71%,
Cc1cc(Nc2nc(N[C@@H](C)c3ccc(F)cc3)c(C#N)cc2F)n[nH]1,,5.44 µM (active)
O=C1NC(=O)C(c2cnc3ccccn23)=C1c1cn2c3c(cccc13)CN(C(=O)N1CCOCC1)CC2,-3.12%,
CN(C[C@@H]1COCCO1)S(=O)(=O)Nc1ccc2ccc3ncc(-c4cnn(C)c4)cc3c(=O)c2c1,0.279%,
CC(C)C[C@H](NC(=O)[C@H](Cc1ccccc1)NC(=O)c1cnccn1)B(O)O,,0.0137 µM (active)
COc1ccc2cc3[n+](cc2c1OC)CCc1cc2c(cc1-3)OCO2,0.945%,
CC1(C)[C@@H](O)CC[C@]2(C)[C@H]3C(=O)C=C4[C@@H]5C[C@@](C)(C(=O)O)CC[C@]5(C)CC[C@@]4(C)[C@]3(C)CC[C@@H]12,16.5%,
Cn1cnc2c(F)c(Nc3ccc(Br)cc3Cl)c(C(=O)NOCCO)cc21,,2.73 µM (active)
CN1CCCC(n2nc(Cc3ccc(Cl)cc3)c3ccccc3c2=O)CC1 (stereo not given),,27.3 µM (active)
NS(=O)(=O)c1ccc(Nc2nc(OCC3CCCCC3)c3[nH]cnc3n2)cc1,-23.4%,
Cc1cnc(CNC(=O)c2c(=O)c3ccc(N4CCCN(C)CC4)nc3n3c2sc2ccccc23)cn1,-6.28% [at 10.7 µM],
Cc1cnc(Nc2ccc(F)cc2Cl)nc1-c1c[nH]c(C(=O)NC(CO)c2cccc(Cl)c2)c1 (stereo not given),-11.9%,
Cc1csc(NC(=O)c2sc3nc4c(c(C(F)(F)F)c3c2N)CCC4)n1,,1.72 µM (active)
CC(C)(C)C(=O)OCOP(=O)(COCCn1cnc2c(N)ncnc21)OCOC(=O)C(C)(C)C,,17.2 µM (active)
CC(=O)O[C@H]1C(=O)[C@@]2(C)[C@H]([C@H](OC(=O)c3ccccc3)[C@]3(O)C[C@H](OC(=O)[C@H](O)[C@@H](NC(=O)c4ccccc4)c4ccccc4)C(C)=C1C3(C)C)[C@]1(OC(C)=O)CO[C@@H]1C[C@@H]2O,-9.14% [at 10.7 µM],
COc1cc(-c2nn(C3CCC(N4CCN(C(C)=O)CC4)CC3)c3ncnc(N)c23)ccc1NC(=O)c1cc2ccccc2n1C (stereo not given),,27.3 µM (active)
CN1C2CCC1CC(OC(=O)[C@H](CO)c1ccccc1)C2 (stereo not given in full),-16.8%,
CN(C)c1ccc(-c2nc3ncc(Cl)c(N4CCN(CC(=O)Nc5nccs5)CC4)c3[nH]2)cc1,-9.1% [at 19.5 µM],
CCOc1ccc(Nc2nc(-c3c(C)nc4ccccn34)cs2)cc1,-4.72%,
Nc1ccccc1NC(=O)c1ccc(CNc2nccc(-c3cccnc3)n2)cc1,,0.685 µM (active)
OCc1ccc(-c2ccc(-c3ccc(CO)s3)o2)s1,,10.6 µM (active)
COc1ccccc1N1CCN(CC(O)COc2cccc3ccccc23)CC1 (stereo not given),6.89%,
O=C1c2c(O)ccc(O)c2C(=O)c2c(NCCNCCO)ccc(NCCNCCO)c21,,6.85 µM (active)
CC[C@@]1(O)C(=O)OCc2c1cc1n(c2=O)Cc2cc3c(CN(C)C)c(O)ccc3nc2-1,,0.863 µM (active)
COc1cc(N2CCC(N)CC2)ccc1Nc1ncc(Cl)c(-c2c[nH]c3ccccc23)n1,,21.7 µM (active)
Nc1ncn([C@@H]2O[C@H](CO)[C@@H](O)[C@H]2O)c(=O)n1,0.885%,
CC(C)CC(=O)Nc1n[nH]c2c1CN(C(=O)C1CCN(C)CC1)C2(C)C,10.2%,
COC(C)(C)CCn1nc(Nc2c(C)cccc2C)c2cnc(Nc3ccc(OCCN4CCCC4)c(F)c3)nc21,,19.3 µM (active)
Cc1ccc(C(=O)N(CCCN)C(c2nc3cc(Cl)ccc3c(=O)n2Cc2ccccc2)C(C)C)cc1 (stereo not given),,9.68 µM (active)
